{"source": "PubChem BioAssay", "key": {"[1]": {"experiment": "binders of probe aFSTL3 on microarray, primary screen, stem cell growth factor project, biochemical, small-molecule microarray, fluorescence 635/667 (AID 1064);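 also: measures binding of the biotinylated anti-FSTL3 antibody to printed compounds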", "conditions": "higher = more signal"}, "[2]": {"experiment": "binders from COS7 lysate, DM2A8 probe, primary screen, torsin A project, cell lysate, small-molecule microarray, fluorescence 635/667 (AID 1065)", "conditions": "higher = more signal, COS7 lysate expressing mutant human TOR1A"}, "[3]": {"experiment": "binders of probe aFGF2 on microarray, primary screen, stem cell growth factor project, biochemical, small-molecule microarray, fluorescence 635/667 (AID 1067);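 also: measures binding of biotinylated aFGF2 protein to printed compounds on slides; z-score merges feature fluorescence and signal-to-noise across triplicate slides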", "conditions": "higher = more signal"}, "[4]": {"experiment": "binders of probe aFGF10 on microarray, primary screen, stem cell growth factor project, biochemical, small-molecule microarray, fluorescence 635/667 (AID 1071);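 also: score merges 667 nm spot intensity and signal to noise from triplicate slides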", "conditions": "higher = more signal"}, "[5]": {"target": "Neurogenic locus notch homolog protein 2 (Homo sapiens) (UniProt Q04721)", "sequence (Q04721 whole entry, looked up)": "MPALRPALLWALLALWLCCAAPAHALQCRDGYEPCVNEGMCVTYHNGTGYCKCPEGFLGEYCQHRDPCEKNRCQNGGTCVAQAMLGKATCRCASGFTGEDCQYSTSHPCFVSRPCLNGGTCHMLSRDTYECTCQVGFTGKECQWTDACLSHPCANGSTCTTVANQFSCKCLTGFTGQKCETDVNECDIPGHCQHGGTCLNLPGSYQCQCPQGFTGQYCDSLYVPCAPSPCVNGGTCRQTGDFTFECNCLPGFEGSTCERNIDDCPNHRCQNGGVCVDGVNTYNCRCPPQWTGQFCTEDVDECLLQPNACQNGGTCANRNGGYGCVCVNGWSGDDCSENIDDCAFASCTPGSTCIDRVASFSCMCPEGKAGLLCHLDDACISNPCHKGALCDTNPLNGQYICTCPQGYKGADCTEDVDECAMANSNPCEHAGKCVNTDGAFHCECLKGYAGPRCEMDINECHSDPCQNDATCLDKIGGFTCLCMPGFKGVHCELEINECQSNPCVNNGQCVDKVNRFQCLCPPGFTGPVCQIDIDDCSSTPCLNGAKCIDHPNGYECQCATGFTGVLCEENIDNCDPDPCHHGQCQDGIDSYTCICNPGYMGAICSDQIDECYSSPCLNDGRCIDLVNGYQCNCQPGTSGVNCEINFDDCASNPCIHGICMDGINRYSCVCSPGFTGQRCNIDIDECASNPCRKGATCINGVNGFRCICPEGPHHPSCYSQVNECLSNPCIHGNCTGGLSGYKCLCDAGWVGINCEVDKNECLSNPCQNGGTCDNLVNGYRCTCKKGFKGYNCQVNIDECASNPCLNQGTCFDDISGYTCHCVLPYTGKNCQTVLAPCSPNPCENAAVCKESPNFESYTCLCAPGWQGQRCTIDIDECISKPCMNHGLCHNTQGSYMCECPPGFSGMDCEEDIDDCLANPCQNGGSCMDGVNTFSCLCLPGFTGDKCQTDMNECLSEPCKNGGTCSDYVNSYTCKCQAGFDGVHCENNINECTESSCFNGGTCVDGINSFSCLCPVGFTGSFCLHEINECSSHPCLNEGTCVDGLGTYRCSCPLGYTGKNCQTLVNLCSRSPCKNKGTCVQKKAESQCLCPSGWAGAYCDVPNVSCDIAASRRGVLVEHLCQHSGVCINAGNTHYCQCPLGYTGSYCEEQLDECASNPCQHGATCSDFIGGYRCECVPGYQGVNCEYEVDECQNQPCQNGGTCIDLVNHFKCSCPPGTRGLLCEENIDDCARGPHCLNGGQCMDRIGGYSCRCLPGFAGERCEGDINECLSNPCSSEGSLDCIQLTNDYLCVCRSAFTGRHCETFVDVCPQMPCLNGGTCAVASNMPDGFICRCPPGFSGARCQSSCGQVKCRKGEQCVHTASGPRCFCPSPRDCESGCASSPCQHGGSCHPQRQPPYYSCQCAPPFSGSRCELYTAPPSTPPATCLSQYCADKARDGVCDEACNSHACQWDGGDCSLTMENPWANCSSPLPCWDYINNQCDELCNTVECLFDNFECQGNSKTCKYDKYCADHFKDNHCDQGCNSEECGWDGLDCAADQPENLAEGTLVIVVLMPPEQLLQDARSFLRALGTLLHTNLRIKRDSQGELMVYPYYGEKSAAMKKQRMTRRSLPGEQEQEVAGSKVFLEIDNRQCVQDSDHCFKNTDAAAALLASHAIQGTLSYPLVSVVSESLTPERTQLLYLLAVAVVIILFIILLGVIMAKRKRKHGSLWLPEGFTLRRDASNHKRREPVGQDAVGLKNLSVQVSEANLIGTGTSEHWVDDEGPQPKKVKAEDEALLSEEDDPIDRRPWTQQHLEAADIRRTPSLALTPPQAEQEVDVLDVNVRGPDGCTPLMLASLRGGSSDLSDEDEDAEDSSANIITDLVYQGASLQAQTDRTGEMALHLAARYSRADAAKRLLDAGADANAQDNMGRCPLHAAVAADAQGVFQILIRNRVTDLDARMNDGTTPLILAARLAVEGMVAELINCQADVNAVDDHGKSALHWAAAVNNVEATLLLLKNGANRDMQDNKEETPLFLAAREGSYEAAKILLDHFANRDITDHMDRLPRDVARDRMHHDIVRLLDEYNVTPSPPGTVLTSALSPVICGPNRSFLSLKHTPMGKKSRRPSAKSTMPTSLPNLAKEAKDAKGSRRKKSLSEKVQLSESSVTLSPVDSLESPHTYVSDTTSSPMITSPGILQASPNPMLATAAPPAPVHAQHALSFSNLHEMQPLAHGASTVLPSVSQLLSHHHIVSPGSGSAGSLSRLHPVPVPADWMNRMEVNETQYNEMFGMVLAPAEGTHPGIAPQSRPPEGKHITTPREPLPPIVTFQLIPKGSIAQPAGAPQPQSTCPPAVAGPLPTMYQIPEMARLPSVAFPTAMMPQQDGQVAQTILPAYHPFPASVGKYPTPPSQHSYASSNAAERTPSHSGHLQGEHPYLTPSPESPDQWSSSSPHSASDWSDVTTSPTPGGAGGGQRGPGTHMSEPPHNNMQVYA", "experiment": "Notch2 binders on small-molecule microarrays, primary screen, biochemical, small-molecule microarray, 635 nm fluorescence, stem cell growth factors (AID 1073)", "conditions": "Notch2 binding, higher = more signal"}, "[6]": {"target": "Pro-neuregulin-1, membrane-bound isoform (Homo sapiens) (UniProt Q02297)", "sequence (Q02297 whole entry, looked up, canonical isoform)": "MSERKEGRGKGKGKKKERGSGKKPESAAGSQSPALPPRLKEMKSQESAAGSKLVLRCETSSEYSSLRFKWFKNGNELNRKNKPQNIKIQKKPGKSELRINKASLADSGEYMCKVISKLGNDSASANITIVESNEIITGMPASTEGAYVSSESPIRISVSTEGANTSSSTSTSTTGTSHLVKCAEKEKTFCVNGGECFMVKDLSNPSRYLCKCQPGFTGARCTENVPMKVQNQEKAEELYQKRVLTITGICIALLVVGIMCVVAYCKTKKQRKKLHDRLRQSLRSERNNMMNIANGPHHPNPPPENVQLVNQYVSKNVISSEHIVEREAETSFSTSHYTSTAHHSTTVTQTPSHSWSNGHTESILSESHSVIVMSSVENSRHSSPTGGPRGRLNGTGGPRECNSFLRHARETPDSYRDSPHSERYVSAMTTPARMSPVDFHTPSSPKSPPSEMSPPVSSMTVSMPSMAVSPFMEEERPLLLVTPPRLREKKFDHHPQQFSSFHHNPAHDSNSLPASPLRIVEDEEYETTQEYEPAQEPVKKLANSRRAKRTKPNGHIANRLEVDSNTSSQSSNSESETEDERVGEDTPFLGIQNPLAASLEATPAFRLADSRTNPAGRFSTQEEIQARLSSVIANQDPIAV", "experiment": "NRG1 binders on small-molecule microarrays, primary screen, psychiatric disease protein project, biochemical, small-molecule microarray, fluorescence 635/667 (AID 1075);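 also: score combines 667 nm spot fluorescence with signal to noise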", "conditions": "NRG1 binding, 635 nm fluorescence, higher = more signal"}, "[7]": {"tested_on": "Neuregulin-1 EGF-like domain", "experiment": "binders of neuregulin-1 EGF-like domain, primary screen, biochemical, small-molecule microarray, 635 nm fluorescence (AID 1081);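 also: binding of the protein to compounds printed on small-molecule microarray slides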", "conditions": "small-molecule microarray binding, higher = more signal"}, "[8]": {"experiment": "FRG1 promoter luciferase signal modulators, primary screen, FRG1 inhibition for FSHD, cell-based, C2C12 myotubes, firefly/Renilla luciferase, luminescence (AID 1084)", "conditions": "higher = more signal, called active from +8 up or from −8 down"}, "[9]": {"experiment": "binders of probe aFST on microarray, primary screen, stem cell growth factor project, biochemical, small-molecule microarray, fluorescence 635/667 (AID 1086);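 also: score merges 667 nm fluorescence with signal-to-noise of each printed compound spot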", "conditions": "higher = more signal"}, "[10]": {"experiment": "binders of probe aHhip on microarray, primary screen, stem cell growth factor project, biochemical, small-molecule microarray, fluorescence 635/667 (AID 1087);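 also: score merges spot fluorescence at 667nm with spot signal to noise ratio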", "conditions": "higher = more signal"}}, "note": "Activity calls are given as the source filed them."}
{"smiles": "CCCCCC1=C2CNC(CC(C)C)(C(=O)OC)C=C2C(C)C1=O", "note": "(stereo not given)", "values": [{"measurement": "composite z-score", "setting": "[1]", "value": 1.08}, {"measurement": "composite z-score", "setting": "[2]", "value": -0.176}, {"measurement": "composite z-score", "setting": "[3]", "value": 0.185}, {"measurement": "composite z-score", "setting": "[4]", "value": 0.0051}, {"measurement": "composite z-score", "setting": "[5]", "value": 0.122}, {"measurement": "composite z-score", "setting": "[6]", "value": 1.01}, {"measurement": "composite z-score", "setting": "[7]", "value": 0.568}, {"measurement": "z-score", "setting": "[8]", "value": "0.51 (inactive)"}, {"measurement": "composite z-score", "setting": "[9]", "value": 0.404}, {"measurement": "composite z-score", "setting": "[10]", "value": 3.31}]}
{"smiles": "CC(C)C(=C=CC[C@H](O)c1ccccc1OCCO)C[C@H](O)COCc1ccccc1", "values": [{"measurement": "composite z-score", "setting": "[1]", "value": -0.322}, {"measurement": "composite z-score", "setting": "[2]", "value": -0.0849}, {"measurement": "composite z-score", "setting": "[3]", "value": -0.136}, {"measurement": "composite z-score", "setting": "[4]", "value": 0.483}, {"measurement": "composite z-score", "setting": "[5]", "value": -0.284}, {"measurement": "composite z-score", "setting": "[6]", "value": 0.294}, {"measurement": "composite z-score", "setting": "[7]", "value": 0.767}, {"measurement": "z-score", "setting": "[8]", "value": "-0.843 (inactive)"}, {"measurement": "composite z-score", "setting": "[9]", "value": -0.064}, {"measurement": "composite z-score", "setting": "[10]", "value": -0.0994}]}
{"smiles": "CC(C)C[C@@H]1NC(=O)[C@@]23C(=O)N[C@@H](Cc4ccccc4)C2[C@H](C)[C@@]2(C)O[C@H]2C3/C=C/C/C=C\\CNC(=O)CNC1=O", "note": "(stereo not given in full)", "values": [{"measurement": "composite z-score", "setting": "[1]", "value": -0.351}, {"measurement": "composite z-score", "setting": "[2]", "value": 0.0664}, {"measurement": "composite z-score", "setting": "[3]", "value": -0.13}, {"measurement": "composite z-score", "setting": "[4]", "value": 0.573}, {"measurement": "composite z-score", "setting": "[5]", "value": 0.0474}, {"measurement": "composite z-score", "setting": "[6]", "value": 0.458}, {"measurement": "composite z-score", "setting": "[7]", "value": 0.325}, {"measurement": "z-score", "setting": "[8]", "value": "-0.866 (inactive)"}, {"measurement": "composite z-score", "setting": "[9]", "value": -0.175}, {"measurement": "composite z-score", "setting": "[10]", "value": -0.48}]}
{"smiles": "C=CCC(OC(C)=O)[C@@H]1[C@@H](N(Cc2ccc(-c3cccc(C(F)(F)F)c3)o2)C(=O)Cc2ccc(F)cc2)c2cc(OCCCO)ccc2N1C(=O)Cc1ccc2ccccc2c1", "note": "(stereo not given in full)", "values": [{"measurement": "composite z-score", "setting": "[1]", "value": 0.136}, {"measurement": "composite z-score", "setting": "[2]", "value": -0.648}, {"measurement": "composite z-score", "setting": "[3]", "value": -0.129}, {"measurement": "composite z-score", "setting": "[4]", "value": 0.53}, {"measurement": "composite z-score", "setting": "[5]", "value": -0.349}, {"measurement": "composite z-score", "setting": "[6]", "value": -0.257}, {"measurement": "composite z-score", "setting": "[7]", "value": -0.285}, {"measurement": "z-score", "setting": "[8]", "value": "0.116 (inactive)"}, {"measurement": "composite z-score", "setting": "[9]", "value": -0.106}, {"measurement": "composite z-score", "setting": "[10]", "value": -0.212}]}
{"smiles": "COc1ccc([Si](C)(C)[C@H]2[C@H](CC(=O)N3CCC[C@H]3CO)O[C@@]3(C(=O)N(Cc4ccc(N5CCCCC5=O)cc4)c4ccccc43)[C@@H]2C)cc1", "values": [{"measurement": "composite z-score", "setting": "[1]", "value": -0.35}, {"measurement": "composite z-score", "setting": "[2]", "value": 0.227}, {"measurement": "composite z-score", "setting": "[3]", "value": -0.0494}, {"measurement": "composite z-score", "setting": "[4]", "value": 0.671}, {"measurement": "composite z-score", "setting": "[5]", "value": 0.565}, {"measurement": "composite z-score", "setting": "[6]", "value": 1.33}, {"measurement": "composite z-score", "setting": "[7]", "value": 1.12}, {"measurement": "z-score", "setting": "[8]", "value": "-4.24 (inactive)"}, {"measurement": "composite z-score", "setting": "[9]", "value": 0.536}, {"measurement": "composite z-score", "setting": "[10]", "value": 0.0373}]}
{"smiles": "CN(C)CCCC[C@@H]1NC(=O)[C@H]2C[C@@H](C(=O)O)[C@@H](c3ccc(O)cc3)N2C1=O", "values": [{"measurement": "composite z-score", "setting": "[1]", "value": 3.22}, {"measurement": "composite z-score", "setting": "[2]", "value": 2.34}, {"measurement": "composite z-score", "setting": "[3]", "value": 0.653}, {"measurement": "composite z-score", "setting": "[4]", "value": 1.04}, {"measurement": "composite z-score", "setting": "[5]", "value": 1.64}, {"measurement": "composite z-score", "setting": "[6]", "value": 2.84}, {"measurement": "composite z-score", "setting": "[7]", "value": 1.38}, {"measurement": "z-score", "setting": "[8]", "value": "2.42 (inactive)"}, {"measurement": "composite z-score", "setting": "[9]", "value": 3.29}, {"measurement": "composite z-score", "setting": "[10]", "value": 1.38}]}
{"smiles": "C=CC[C@@]1(C(=O)OC)N=C(c2ccc(OCCCO)cc2)O[C@@H]1c1ccccc1N=[N+]=[N-]", "values": [{"measurement": "composite z-score", "setting": "[1]", "value": 0.172}, {"measurement": "composite z-score", "setting": "[2]", "value": -0.0701}, {"measurement": "composite z-score", "setting": "[3]", "value": 0.0555}, {"measurement": "composite z-score", "setting": "[4]", "value": 0.256}, {"measurement": "composite z-score", "setting": "[5]", "value": 1.47}, {"measurement": "composite z-score", "setting": "[6]", "value": 1.49}, {"measurement": "composite z-score", "setting": "[7]", "value": 1.44}, {"measurement": "z-score", "setting": "[8]", "value": "1.54 (inactive)"}, {"measurement": "composite z-score", "setting": "[9]", "value": 0.587}, {"measurement": "composite z-score", "setting": "[10]", "value": 0.154}]}
{"smiles": "O=C1C[C@@](C(=O)O)(c2ccc([N+](=O)[O-])cc2)[C@@H](c2ccc(CO)cc2)N1C1CCCCC1", "values": [{"measurement": "composite z-score", "setting": "[1]", "value": -0.0207}, {"measurement": "composite z-score", "setting": "[2]", "value": 0.748}, {"measurement": "composite z-score", "setting": "[3]", "value": 0.137}, {"measurement": "composite z-score", "setting": "[4]", "value": 0.687}, {"measurement": "composite z-score", "setting": "[5]", "value": 1.46}, {"measurement": "composite z-score", "setting": "[6]", "value": 1.63}, {"measurement": "composite z-score", "setting": "[7]", "value": 1.21}, {"measurement": "z-score", "setting": "[8]", "value": "-0.118 (inactive)"}, {"measurement": "composite z-score", "setting": "[9]", "value": 0.905}, {"measurement": "composite z-score", "setting": "[10]", "value": -0.0645}]}
